# Assay outcomes from PubChem.
# The entries come from a sample that favours hits as a whole.
# KDM5B inh: Primary screen for KDM5B Histone Demethylases FDH-coupled qHTS; KDM5B demethylase, FDH-coupled NADH fluorescence (FDH is formaldehyde dehydrogenase); Potency, µM (series often up to 57.7 µM), most hits filed as inhibitors; 2.6% of 220,000 active; AID 1347165, 2019; active = well fitted inhibition curve with a large enough effect; note: 0% is about no effect; nearly all actives have a fitted effect of over 70% in size
# Target sequence (Q9UGL1 whole entry, looked up): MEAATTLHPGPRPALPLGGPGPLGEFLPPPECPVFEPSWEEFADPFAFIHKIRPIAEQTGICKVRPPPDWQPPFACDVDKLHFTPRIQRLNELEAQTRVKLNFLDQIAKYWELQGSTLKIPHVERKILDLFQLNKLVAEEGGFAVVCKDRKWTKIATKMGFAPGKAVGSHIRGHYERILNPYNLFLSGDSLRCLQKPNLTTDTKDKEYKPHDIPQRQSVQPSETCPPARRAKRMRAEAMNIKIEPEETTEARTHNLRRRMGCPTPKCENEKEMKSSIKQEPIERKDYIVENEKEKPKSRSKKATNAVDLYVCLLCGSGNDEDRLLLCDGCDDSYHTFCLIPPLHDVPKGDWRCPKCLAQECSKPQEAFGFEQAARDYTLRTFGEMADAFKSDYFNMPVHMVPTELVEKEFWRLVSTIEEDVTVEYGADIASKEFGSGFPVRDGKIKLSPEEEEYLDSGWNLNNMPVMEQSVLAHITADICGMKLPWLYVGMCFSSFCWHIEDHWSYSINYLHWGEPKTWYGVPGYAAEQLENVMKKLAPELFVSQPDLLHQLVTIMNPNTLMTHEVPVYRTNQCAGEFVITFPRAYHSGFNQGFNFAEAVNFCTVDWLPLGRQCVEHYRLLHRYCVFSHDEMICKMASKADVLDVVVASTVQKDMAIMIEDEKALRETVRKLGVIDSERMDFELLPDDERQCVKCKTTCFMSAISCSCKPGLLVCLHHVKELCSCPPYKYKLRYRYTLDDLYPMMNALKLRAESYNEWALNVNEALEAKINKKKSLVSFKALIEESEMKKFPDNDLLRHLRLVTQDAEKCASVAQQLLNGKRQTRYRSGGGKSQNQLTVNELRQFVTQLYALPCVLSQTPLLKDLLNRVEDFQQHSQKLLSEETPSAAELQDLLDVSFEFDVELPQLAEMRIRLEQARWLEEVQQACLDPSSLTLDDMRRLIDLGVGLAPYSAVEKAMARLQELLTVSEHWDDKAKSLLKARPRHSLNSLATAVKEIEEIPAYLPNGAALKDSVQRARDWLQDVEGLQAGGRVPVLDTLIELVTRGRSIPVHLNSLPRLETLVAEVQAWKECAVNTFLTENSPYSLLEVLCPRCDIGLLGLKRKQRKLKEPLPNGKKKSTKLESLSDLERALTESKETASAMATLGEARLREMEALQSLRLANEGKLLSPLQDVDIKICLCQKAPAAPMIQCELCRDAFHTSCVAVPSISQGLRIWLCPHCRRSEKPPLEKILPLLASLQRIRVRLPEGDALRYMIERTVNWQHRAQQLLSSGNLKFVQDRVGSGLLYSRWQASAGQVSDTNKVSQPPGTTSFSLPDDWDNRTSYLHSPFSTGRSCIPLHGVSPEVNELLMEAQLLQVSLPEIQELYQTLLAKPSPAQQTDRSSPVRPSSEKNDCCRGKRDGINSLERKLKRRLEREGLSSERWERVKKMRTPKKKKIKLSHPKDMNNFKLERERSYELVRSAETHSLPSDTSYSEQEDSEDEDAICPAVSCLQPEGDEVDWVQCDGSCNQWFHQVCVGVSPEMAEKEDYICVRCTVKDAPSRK
#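 qHTS format, multiple compound concentrations. Buffer 50 mM HEPES pH 7.5/0.01% Tween-20; 200 nM KDM5BΔAP final; 10 min compound preincubation; substrate-mix levels 12.5 µM peptide, 25 µM α-KG, 0.25 mM NAD⁺; 30 min RT; ΔRFU.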
# Numbers without * were called inactive; i = inactive. Potency is the fitted concentration of half-maximal effect.
SMILES,KDM5B inh
O=C(NCc1ccccn1)C(=O)N1CCN(C(=O)c2cc3ccccc3[nH]2)CC1,i
CC(C)c1ccc(C(C)NC(=O)/C=C/c2ccccc2F)cc1 (configuration not stated),i
O=C(NC1CCN(Cc2ccccc2)CC1)C1CCc2ncc(-c3ccsc3)n2C1 (configuration not stated),i
CN(C)C[C@@H]1CN(c2ccncn2)C[C@H]1NC(=O)c1cccc2[nH]ccc12,i
N#Cc1cccc(Cn2cnc3c(Cl)cc(Cl)cc3c2=O)c1,i
CN(C)C(=O)c1nc(-c2ccc(Cl)nc2)c2cnccn12,i
Cc1c(-c2ccccc2)oc2c(C(=O)NC3CC3)cccc2c1=O,i
COCCNC(=O)/C(C#N)=C\c1ccc(C(F)(F)F)cc1,i
CC(NC(=O)COc1ccc(F)cc1)C(=O)N1CCN(c2ccccn2)CC1 (configuration not stated),28µM*
O=C(O)C[C@@H]1CCN(C(=O)COc2ccccc2)C[C@@H]1CCN1CCCCC1,i
COc1ccc(-c2ccc3c(c2)C(=O)N2CCN(C(=O)CC(C)(C)C)C[C@@H]2C(=O)N3)cc1,28µM*
Cn1cc(C(=O)O)c(-c2ccc3c(c2)OCCCO3)n1,i
CC(C)CNC(=O)c1ccc2c(c1)CCCN2C(=O)c1cccc(Cl)c1,i
Cc1cc(NC(=O)CSc2nnnn2-c2cc(Cl)ccc2C)no1,i
CCCCc1cnc2c(c1SCC(=O)Nc1ccccc1C(=O)OCC)c(=O)n(C)c(=O)n2C,i
c1ccc(Cn2nc(C3CCOC3)nc2-c2ccoc2)cc1 (configuration not stated),i
COC(=O)CNC(=O)c1nc(-c2cccc(C(F)(F)F)c2)c2cnccn12,28µM*
Cc1noc(C)c1Cn1ccn2nc3c(c2c1=O)CCCC3,i
O=C(O)Cn1ccc2cc(OCC3CCN(C(=O)CCC(F)(F)F)CC3)cnc21,35µM*
Cc1[nH]cnc1CN1CCc2nc(C(=O)NCCOc3ccccc3)oc2CC1,i
CC1(CNc2ccccc2)COc2ccc(C(=O)NCCc3ccccn3)cc2N1 (configuration not stated),22µM*
COc1cccc(-c2cc3c(=O)n(CCNC(=O)c4ccccn4)ccn3n2)c1,32µM*
Cc1ccc(-c2ccc(=O)n(Cc3ccc(Cl)cc3)n2)cc1S(=O)(=O)N1CCCC1,i
CC(=O)c1ccc(OCCCC(=O)OCC(=O)c2ccc3c(c2)OCCO3)cc1,i
Cc1nc2c(c(-c3ccc(Cl)cc3)n1)CCN(C(=O)c1cccc(Cl)c1)CC2,i
SMILES,KDM5B inh
COc1ccccc1CCc1nc(-c2nnn3c2COC(c2ccc(C)cc2)C3)no1 (configuration not stated),i
O=C(CCNc1c(-c2ccc(F)cc2)nc2cnccn12)NC1CCCC1,28µM*
COc1ccc(Nc2nc3ccccc3nc2NS(=O)(=O)c2ccc3c(c2)OCCO3)cc1Cl,i
CNC(=O)c1cc[nH]c1C1CCCN(C(=O)CCc2nc3ccccc3[nH]2)C1 (configuration not stated),i
NC(=O)[C@@H](Cc1ccccc1)NC(=O)[C@@H]1C[C@@H](NS(=O)(=O)c2cccs2)CCN1C(=O)COCC(=O)O,i
Cc1ncccc1C(=O)N[C@@H]1CN(Cc2ccccc2)C[C@H]1CN(C)C,i
Cc1nn2c(c1-c1ccccc1Oc1ccccc1)N(Cc1cccc(C#N)c1)CCC2,25µM*
O=C(NCc1nnc2ccc(-c3ccc(F)cc3)nn12)c1cc(Cl)ccc1F,25µM*
Clc1ccc(CNc2nc(-c3ccccc3)no2)cc1,i
COc1cccc(C(=O)N[C@H]2[C@H](O)[C@H](O)C[C@@H]2c2cccnc2)c1,i
CN(C)[C@@H]1CN(C(=O)c2ccccc2)CC[C@]1(O)c1ccccc1,i
COc1cccc(N2C(=O)NC(=NC3CCCCC3)C23CCCN(C(=O)c2ccccc2)C3)c1 (configuration not stated),i
CCCCSc1nc2c(c(=O)[nH]c(=O)n2C)n1CC(O)COc1ccc(CC)cc1 (configuration not stated),i
COc1cccc(-c2ccnc3nc(CC(C)C)nn23)c1,25µM*
CCCCc1ncc(-c2c(-c3ccccc3)ncn2CCC2CCCN2C)[nH]1 (configuration not stated),10µM*
COc1ccc(C(=O)NCCc2cn3ccccc3n2)cc1,i
COc1ccc(C2Cn3nnc(-c4nc(-c5ccc(F)cc5)no4)c3CO2)cc1 (configuration not stated),i
CC(C)CNC(=O)c1cc(-c2ccncc2)nc2ccccc12,i
Cc1cccc(C)c1NC(=O)Cn1ccn2nc(-c3ccc(F)cc3)c(CO)c2c1=O,i
CCN(Cc1ccncc1)C(=O)CC1C(=O)NCCN1CCc1ccccc1 (configuration not stated),i
COc1ccc2c(c1)CCN=C2C[C@H]1CN(C(=O)c2ccccc2)CC[C@H]1CC(=O)O,28µM*
Cc1cn2nc(C(=O)NCC(C)C)cc2c(N2CCCC2)n1,28µM*
O=C(NCc1nnc2c(-c3nc(C4CC4)no3)cccn12)c1ccc2ccccc2n1,i
CCOc1ccc(-c2cc3c(=O)n(CCNC(=O)c4ccc(C)cc4)ccn3n2)cc1,i
Cc1cc(O)c2c(C)c(CC(=O)NCCCOC(C)C)c(=O)oc2c1,i
SMILES,KDM5B inh
COc1ccc(OC)c(C2=NOC(C(=O)Nc3cc(C)nn3-c3ccccc3)C2)c1 (configuration not stated),i
COc1ccc(OCC(=O)NN=C(C)C)cc1,i
O=C(C1CCCC1)N1CCC(n2cc(-c3nc(-c4ccccc4)no3)nn2)CC1,i
COc1ccc(Nc2cnc3ccc(-c4ccc(F)cc4)nn23)cc1OC,i
CCC1(CC)NC(=O)N(Cc2coc(-c3ccc(Cl)cc3)n2)C1=O,i
COc1ccc(-c2cc3c(=O)n(CC(=O)Nc4cc(C)ccc4C)ccn3n2)cc1,i
COc1ccccc1CC(=O)Nc1ccc2ncnc(N3CCCCC3)c2c1,i
CCN(CC)c1sc(S(C)(=O)=O)nc1S(=O)(=O)c1ccc(C)cc1,i
Cc1ccc(-n2cccc2C=O)cc1Cl,i
Cc1ccc(C)c(SC(C)C(=O)NC2CCCC2)c1 (configuration not stated),i
COc1ccc(CCNC(=O)c2c(C)noc2-c2ccc(OC(F)(F)F)cc2)cc1,i
COc1ccc(C(CC(=O)NCc2cccnc2)c2ccccc2)cc1 (configuration not stated),i
CC1(CNc2ccccc2)COc2ccc(C(=O)NCCN3CCOCC3)cc2N1 (configuration not stated),i
CC(C)C(=O)N(Cc1cc2ccccc2[nH]c1=O)c1ccccc1,i
O=C(O)C(c1c[nH]c2cccc(Cl)c12)N1CCN(Cc2cccc(Cl)c2)CC1 (configuration not stated),i
CC(=O)c1ccc(NC(=O)N2C[C@@H]3C[C@H](C2)c2ccc(NC(=O)CN(C)C)c(=O)n2C3)cc1,i
CC1(COc2ccc3[nH]ccc3c2)COc2ccc(C(=O)N3CCOCC3)cc2N1 (configuration not stated),i
CC(=O)N1CC(CO)C2(CCN(Cc3cccc(C#N)c3)CC2)C1 (configuration not stated),i
O=C(c1cc(=O)c2cc(F)ccc2o1)N(Cc1cccs1)c1ccccn1,i
Cc1cc(=O)oc2cc(OC(=O)COc3ccc4ccccc4c3)ccc12,i
